Test results taken from the supplement of paper PMC10338343.
± gives the standard deviation.

These sequences were tested on MILI (PIWIL2) piRISC loaded with piRNA #1 (26 nt) (assay: pre-steady-state target cleavage rate (min^-1); guide: piRNA #1 5'p-UGAGGUAGUAGGUUGUAUAGUAUCCA; MIWI and MILI are mouse PIWI proteins and EfPiwi is from a freshwater sponge; tags in brackets are library labels; higher = faster piRNA-guided slicing of the target). Conditions: auxiliary factor: 500 nM mouse GTSF1.
How it was run: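 The method was Cleave-'n-Seq, in which uncleaved targets from a transcribed, DNA-blocked target RNA library were sequenced after exposure to active affinity-purified piRISC carrying one synthetic guide, with or without GTSF1 partner protein. Reactions contained 0.1 nM library, 1 nM piRISC and, where present, 500 nM GTSF1 in HEPES–potassium acetate buffer at 33 °C for 0–8 or 0–960 min. Reads were normalised to depth and to weakly complementary targets, three trials were pooled, and k3 was capped at 0.0001 min^-1. The pre-steady-state cleavage rate came from a burst-and-steady-state fit.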

| Sequence | pre-steady-state target cleavage rate |
| --- | --- |
| GGAGACCUAUCUAUACAAGCUACUACCUCA | 0.193 ± 0.017 |
| GGAGACCUUACUAUACAACCUACAACCUGA | 0.0284 ± 0.0093 |
| GGAGACCUAUGUAUACAAGGAACUACCUCA | 0.00296 ± 0.0028 |
| GGAGACCUUACUAUACAACCUACAUACCUCA | 0.157 ± 0.011 |
| GGAGUGGAUACUAUUGAACCUACUACCUCA | 0.0784 ± 0.0078 |
| GGAGACCUAUAUAUACAACCUACUACCUCA | 0.0406 ± 0.0075 |
| GGAGACCAUACUAAAGAACCUACUACCUCA | 0.11 ± 0.012 |
| GGAGACCUAUGAUUACAACCUACUUCCUCA | 0.00303 ± 0.0022 |
| GGAGACCUAUGAAUACAACCUACGACCUCA | 0.0047 ± 0.0026 |
| GGAGACCUAUGAUUACAACCUACUACCUUA | 0.00425 ± 0.0023 |
| GGAGACCUAUGUAUACUACCUUCUACCUCA | 0.00348 ± 0.0016 |
| GGAGACCUAACCAUACAACCUACUACCUCA | 0.12 ± 0.072 |
| GGAGACCUAUCAAUACAACCUACUACCUGA | 0.0265 ± 0.0091 |
| GGAGACCUAACUAUACAACCUACUACCAUCA | 0.261 ± 0.038 |
| GGAGACCAUACUAUACAACCUACUAACCUCA | 0.226 ± 0.019 |
| GGAGACCUAUGAAUACAAGCUACUACCUGA | 0.017 ± 0.0038 |
